Data published in PubChem BioAssay (EPA / NIEHS).
Results filed as inconclusive are left out. Where a structure was tested more than once in an assay, its records may differ in their call. Activity calls are given as the source filed them. The calls were made as follows, unless noted: active = hit-call score of the fitted dose curve at least 0.9, where 1 is the maximum; inconclusive = response in the unintended direction; inactive = score below 0.9.

Tests used:
[1] = read-out: organic anion transporter (SLCO1B1), SLCO1B1 (gene 10599); test: CLD_SLCO1B1_48hr: CellzDirect (CLD) Gene Expression Assay for organic anion transporter (SLCO1B1) at 48 hours (AID 2283707)
How it was run: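 Primary human hepatocytes from two donor preparations dosed daily for two days with multiple concentrations, 0.2% DMSO vehicle. SLCO1B1 mRNA at 48 h by quantitative nuclease protection assay, chemiluminescence; gain-of-signal fitted versus DMSO.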

[2] = read-out: glucuronosyltransferase (UGT1A1), UGT1A1 (gene 54658); test: CLD_UGT1A1_48hr: CellzDirect (CLD) Gene Expression Assay for glucuronosyltransferase (UGT1A1) at 48 hours (AID 2283709);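 also: actives increase expression relative to DMSO so potency refers to induction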
How it was run: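 Human primary hepatocytes dosed daily for two days (0.2% DMSO vehicle), harvested at 48 h. UGT1A1 mRNA induction measured by quantitative nuclease protection assay with chemiluminescence; gain of signal versus DMSO; cytotoxicity flagged from morphology.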

[3] = Tanguay_ZF_120hpf_ActivityScore_legacy: (Legacy) Oregon State University Tanguay Lab 120 Hour Post-fertilization zebrafish Assay Score for Activity (AID 2283742);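 as to AC50: static exposure from 6 hpf until 120 hpf at 28 °C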
How it was run: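 Tropical 5D wild-type zebrafish embryos, dechorionated with pronase at 4 hpf, were exposed singly from 6 hpf to 120 hpf statically at 28C in 0.64% DMSO. Malformations and mortality were scored as binary by brightfield, with the activity score combining 18 morphology components.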

[4] = read-out: alkyl and aryl transferase (GSTA2), GSTA2 (gene 2939); test: CLD_GSTA2_48hr: CellzDirect (CLD) Gene Expression Assay for alkyl and aryl transferase (GSTA2) at 48 hours (AID 2283708);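 also: active means mRNA induction above DMSO vehicle baseline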
How it was run: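 Primary human hepatocytes dosed daily for two days (0.2% DMSO vehicle), harvested at 48 h. GSTA2 mRNA induction measured by quantitative nuclease protection assay with chemiluminescent imaging, fitted for gain of signal relative to DMSO.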

[5] = STM_H9_CystineISnorm_perc: Stemina devTOX quickPredict H9 human embryonic stem cell (hESC)-based Assay for Cystine (CYSS) Metabolite Biomarker, Normalized (AID 2283713; active = hit-call score of the fitted dose curve at least 0.9, where 1 is the maximum; inactive = score below 0.9)
How it was run: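 Secreted cystine was measured by UPLC-HRMS in H9 hESC medium after 72h compound exposure with 24-hourly replenishment. Values are standard-normalized areas relative to 0.1% DMSO.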

[6] = STM_H9_OrnCyssISnorm_ratio: Stemina devTOX quickPredict H9 human embryonic stem cell (hESC)-based Assay for Ornithine (ORN):Cystine (CYSS) Ratio (AID 2283714)
How it was run: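 Undifferentiated H9 hESCs were exposed to compound for 72h with media and chemical replaced every 24h. Final 24-h conditioned media were deproteinized and analysed by UPLC-HRMS. ORN and CYSS peak areas were normalized to C13 internal standards and the ratio taken versus 0.1% DMSO.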

[7] = read-out: xenobiotic metabolism (CYP1A1), CYP1A1 (gene 1543); test: CLD_CYP1A1_48hr: CellzDirect (CLD) Gene Expression Assay for xenobiotic metabolism (CYP1A1) at 48 hours (AID 2283705)
How it was run: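 Primary human hepatocytes from two donors dosed daily for two days at multiple concentrations, 0.2% DMSO vehicle; CYP1A1 mRNA induction at 48 h by qNPA chemiluminescence. Cytotoxicity noted by phase-contrast morphology.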

[8] = CEETOX_H295R_MTT_cell_viability: Viability Assessment in the CeeTox HT-H295R MTT Assay (AID 2283718; active = hit-call score of the fitted dose curve at least 0.9, where 1 is the maximum; inactive = score below 0.9;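 as to AC50: curve fitted both ways so AC50 may mark viability loss or gain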)
How it was run: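 H295R cells prestimulated 48 h with 10 uM forskolin, then exposed 48 h to test chemical (0.1% DMSO final). Viability by MTT (0.5 mg/ml, 4 h, 37 C), absorbance 570/650 nm; percent change versus DMSO, bidirectional fit.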

[9] = read-out: sulfotransferase (SULT2A), SULT2A1 (gene 6822); test: CLD_SULT2A_48hr: CellzDirect (CLD) Gene Expression Assay for sulfotransferase (SULT2A) at 48 hours (AID 2283710);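 also: hits raise SULT2A1 transcript above the 0.2% DMSO vehicle baseline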
How it was run: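 Primary human hepatocytes (two donor preparations) dosed daily for two days with chemicals at multiple concentrations, vehicle 0.2% DMSO; SULT2A1 mRNA induction at 48 h by quantitative nuclease protection assay, chemiluminescent read-out, fitted for gain of signal versus DMSO.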

[10] = ArunA_CellTiter_hNC: Viability Assessment in the ArunA Biomedical's Oris Neural Crest (hNC) Cell Migration Assay (AID 2283752)
How it was run: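 Viability of embryonic neural crest stem cells from the H9 line is scored 72 h after dosing, with DMSO as negative control and baseline. A drop in CellTiter Aqueous One signal indicates cytotoxicity.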

CS/C(C)=N/OC(=O)N(C)SN(C)C(=O)O/N=C(\C)SC
outcome [1]: inactive
outcome [2]: inactive
outcome [3]: inactive

COC(=O)N(OC)c1ccccc1COc1ccn(-c2ccc(Cl)cc2)n1
outcome [1]: inactive
AC50 [4]: 33.8 µM (active)
AC50 [5]: 0.743 µM (active)
AC50 [6]: 0.806 µM (active)
AC50 [3]: 0.409 µM (active)

COP(N)(=O)SC (stereo unspecified)
outcome [1]: inactive
outcome [4]: inactive
outcome [2]: inactive
outcome [3]: inactive

COC(=O)C(C)Oc1ccc(Oc2ccc(Cl)cc2Cl)cc1 (stereo unspecified)
outcome [7]: inactive
outcome [1]: inactive
outcome [4]: inactive
AC50 [2]: 20 µM (active)
outcome [2]: inactive
outcome [3]: inactive

COc1nc(NC(C)C)nc(NC(C)C)n1
outcome [1]: inactive
outcome [2]: inactive
AC50 [5]: 13.5 µM (active)
AC50 [6]: 14.6 µM (active)
outcome [8]: inactive
outcome [3]: inactive

Cc1ccc(-c2c(Cl)nc(C#N)n2S(=O)(=O)N(C)C)cc1
AC50 [7]: 20 µM (active)
outcome [4]: inactive
AC50 [3]: 2.27 µM (active)

CCNc1nc(Cl)nc(NCC)n1
outcome [1]: inactive
outcome [2]: inactive
outcome [5]: inactive
outcome [6]: inactive
outcome [8]: inactive
outcome [3]: inactive

CCOC(=O)CC(SP(=S)(OC)OC)C(=O)OCC (stereo unspecified)
outcome [4]: inactive
outcome [2]: inactive
AC50 [5]: 86.9 µM (active)
AC50 [6]: 80.9 µM (active)
outcome [8]: inactive
AC50 [3]: 29.2 µM (active)

COC(=O)C=C(C)OP(=O)(OC)OC
outcome [7]: inactive
outcome [4]: inactive
outcome [2]: inactive
outcome [3]: inactive

CCCCNC(=O)n1c(NC(=O)OC)nc2ccccc21
outcome [4]: inactive
outcome [2]: inactive
AC50 [5]: 8.39 µM (active)
AC50 [6]: 6.59 µM (active)
AC50 [8]: 0.015 µM (active)
outcome [3]: inactive

CCNc1nc(Cl)nc(NC(C)C)n1
outcome [1]: inactive
outcome [4]: inactive
AC50 [2]: 9.63 µM (active)
AC50 [5]: 42.3 µM (active)
AC50 [6]: 50 µM (active)
outcome [8]: inactive
outcome [3]: inactive

COC(=O)c1ccccc1C(=O)OC
outcome [1]: inactive
outcome [4]: inactive
outcome [2]: inactive
outcome [5]: inactive
outcome [6]: inactive
outcome [8]: inactive
outcome [3]: inactive

COc1cnc(OC)n2nc(NS(=O)(=O)c3c(OCC(F)F)cccc3C(F)(F)F)nc12
outcome [1]: inactive
outcome [4]: inactive
outcome [2]: inactive
outcome [3]: inactive

CCCC1COC(Cn2cncn2)(c2ccc(Cl)cc2Cl)O1 (stereo unspecified)
outcome [4]: inactive
outcome [2]: inactive
AC50 [5]: 33.6 µM (active)
AC50 [6]: 57.5 µM (active)
outcome [8]: inactive
AC50 [3]: 42.8 µM (active)

COP(=S)(OC)Oc1nc(Cl)c(Cl)cc1Cl
outcome [1]: inactive
outcome [4]: inactive
outcome [2]: inactive
outcome [8]: inactive
outcome [3]: inactive

CCCN(CCC)c1c([N+](=O)[O-])cc(S(N)(=O)=O)cc1[N+](=O)[O-]
outcome [1]: inactive
outcome [4]: inactive
outcome [2]: inactive
outcome [3]: inactive

COc1nc(C)nc(NC(=O)NS(=O)(=O)c2ccccc2CCC(F)(F)F)n1
outcome [1]: inactive
outcome [4]: inactive
outcome [2]: inactive

CC(C)Oc1cc(-n2nc(C(C)(C)C)oc2=O)c(Cl)cc1Cl
outcome [4]: inactive
outcome [2]: inactive
AC50 [9]: 2.92 µM (active)
outcome [8]: inactive
outcome [3]: inactive

Oc1ccccc1-c1ccccc1
outcome [1]: inactive
outcome [4]: inactive
outcome [2]: inactive
outcome [8]: inactive
AC50 [3]: 45.8 µM (active)

CC(C)(C)c1ccc(CSc2cnn(C(C)(C)C)c(=O)c2Cl)cc1
outcome [1]: inactive
outcome [4]: inactive
outcome [2]: inactive
AC50 [5]: 0.171 µM (active)
AC50 [6]: 0.091 µM (active)
AC50 [3]: 40.3 µM (active)
outcome [10]: inactive

Fc1ccc(Oc2ccnc3cc(Cl)cc(Cl)c23)cc1
outcome [1]: inactive
outcome [4]: inactive
outcome [2]: inactive
outcome [3]: inactive

COc1nc(C)nc(NC(=O)NS(=O)(=O)c2ccccc2Cl)n1
outcome [1]: inactive
outcome [4]: inactive
outcome [2]: inactive

CCCCOC(=O)c1ccccc1C(=O)OCCCC
outcome [1]: inactive
outcome [4]: inactive
outcome [2]: inactive
AC50 [5]: 50 µM (active)
AC50 [6]: 56 µM (active)
outcome [8]: inactive
outcome [3]: inactive
